Measurements as given in publication PMC7862700, “An all-to-all approach to the identification of sequence-specific readers for epigenetic DNA modifications on cytosine”.

Experiments:
Assay in all cases: DAPPL (digital affinity profiling via proximity ligation, sequencing); 10 mM Tris-HCl pH 7.5, 50 mM NaCl, 1 mM DTT, 4% glycerol, room temperature, 30 min; GST-TFs on glutathione beads, 16-mer random dsDNA library, 0.1% formaldehyde crosslink after washing; high values mean tight binding
FLI1 = molecular target: T1, FLI1 (Homo sapiens, UniProt Q01543 1-452); details: protein: recombinant; tags: N-terminal GST; dsDNA, one strand shown
T1 sequence: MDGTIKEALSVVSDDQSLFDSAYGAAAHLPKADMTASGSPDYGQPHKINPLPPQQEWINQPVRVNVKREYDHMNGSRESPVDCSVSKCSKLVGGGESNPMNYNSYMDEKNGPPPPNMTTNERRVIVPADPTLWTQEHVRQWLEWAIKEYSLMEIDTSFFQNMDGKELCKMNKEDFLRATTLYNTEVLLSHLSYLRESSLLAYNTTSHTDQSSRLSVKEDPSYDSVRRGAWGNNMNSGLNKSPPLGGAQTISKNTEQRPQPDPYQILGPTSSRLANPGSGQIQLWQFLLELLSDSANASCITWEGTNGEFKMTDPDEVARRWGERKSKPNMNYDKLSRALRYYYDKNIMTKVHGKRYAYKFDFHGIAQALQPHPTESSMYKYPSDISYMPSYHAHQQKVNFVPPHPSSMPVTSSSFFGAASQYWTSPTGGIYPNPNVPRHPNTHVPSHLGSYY
Outline: (§1)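 In yeast, human transcription factors were expressed with a GST fusion, then pulled down on glutathione beads and given DNA barcodes. Pooled with a tag-only sample, they were exposed to 200 nmole of a 16-mer random double-stranded DNA library (Tris/NaCl/DTT/glycerol buffer, room temperature, 30 min), washed, crosslinked with 0.1% formaldehyde, proximity-ligated using BsaI/T4 ligase for 1 h at 37 °C, PCR-amplified and read on an Illumina NextSeq500. Each hexamer's frequency of reads for a factor, divided by the matching frequency for the tag-only sample, gives the binding signal.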

ELK1 = molecular target: T2, ELK1 (Homo sapiens, UniProt P19419 1-428); details: protein: recombinant; tags: N-terminal GST; dsDNA, one strand shown
T2 sequence: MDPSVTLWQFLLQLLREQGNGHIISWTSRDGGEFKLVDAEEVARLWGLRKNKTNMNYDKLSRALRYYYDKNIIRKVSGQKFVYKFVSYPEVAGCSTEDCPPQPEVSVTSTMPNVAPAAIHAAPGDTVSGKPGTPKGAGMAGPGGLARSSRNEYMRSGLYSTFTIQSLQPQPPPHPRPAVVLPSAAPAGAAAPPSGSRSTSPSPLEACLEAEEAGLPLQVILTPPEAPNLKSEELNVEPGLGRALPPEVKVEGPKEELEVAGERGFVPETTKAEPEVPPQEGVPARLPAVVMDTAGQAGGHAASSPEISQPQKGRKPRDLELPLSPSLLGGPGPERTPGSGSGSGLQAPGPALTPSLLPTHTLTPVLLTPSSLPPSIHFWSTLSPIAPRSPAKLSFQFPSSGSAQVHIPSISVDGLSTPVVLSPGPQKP
Outline: as §1

GABPA = molecular target: T3, GABPA (Homo sapiens, UniProt Q06546 1-454); details: protein: recombinant; tags: N-terminal GST; dsDNA, one strand shown
T3 sequence: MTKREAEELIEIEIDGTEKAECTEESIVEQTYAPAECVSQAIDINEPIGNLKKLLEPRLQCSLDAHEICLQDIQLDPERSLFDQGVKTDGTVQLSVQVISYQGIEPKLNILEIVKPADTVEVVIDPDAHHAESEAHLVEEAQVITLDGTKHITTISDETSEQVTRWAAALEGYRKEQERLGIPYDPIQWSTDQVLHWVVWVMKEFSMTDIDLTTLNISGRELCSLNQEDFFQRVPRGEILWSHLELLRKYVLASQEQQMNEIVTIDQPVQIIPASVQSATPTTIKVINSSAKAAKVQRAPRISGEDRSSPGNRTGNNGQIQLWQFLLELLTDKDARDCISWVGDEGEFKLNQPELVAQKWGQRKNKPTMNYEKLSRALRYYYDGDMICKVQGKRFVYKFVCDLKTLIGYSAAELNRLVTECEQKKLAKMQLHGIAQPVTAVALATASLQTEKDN
Outline: as §1

ERG = molecular target: T4, ERG (Homo sapiens, UniProt P11308 1-479); details: protein: recombinant; tags: N-terminal GST; dsDNA, one strand shown
T4 sequence: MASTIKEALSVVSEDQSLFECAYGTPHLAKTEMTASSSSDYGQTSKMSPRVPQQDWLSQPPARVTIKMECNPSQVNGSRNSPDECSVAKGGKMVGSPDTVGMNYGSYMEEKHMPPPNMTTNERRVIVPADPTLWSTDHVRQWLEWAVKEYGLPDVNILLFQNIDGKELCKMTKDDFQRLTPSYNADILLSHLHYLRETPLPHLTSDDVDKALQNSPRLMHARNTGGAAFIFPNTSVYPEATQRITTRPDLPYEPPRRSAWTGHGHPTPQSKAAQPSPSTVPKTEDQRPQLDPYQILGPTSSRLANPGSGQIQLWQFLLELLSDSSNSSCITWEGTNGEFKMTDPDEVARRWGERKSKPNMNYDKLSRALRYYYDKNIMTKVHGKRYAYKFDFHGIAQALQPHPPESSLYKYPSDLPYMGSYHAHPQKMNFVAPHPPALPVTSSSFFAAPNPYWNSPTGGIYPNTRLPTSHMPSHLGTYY
Outline: as §1

ELF1 = ELF1 (Homo sapiens, UniProt P32519 1-619); details: protein: recombinant; tags: N-terminal GST; dsDNA, one strand shown
Outline: as §1

EHF = molecular target: T5, EHF (Homo sapiens, UniProt Q9NZC4 1-300); details: protein: recombinant; tags: N-terminal GST; dsDNA, one strand shown
T5 sequence: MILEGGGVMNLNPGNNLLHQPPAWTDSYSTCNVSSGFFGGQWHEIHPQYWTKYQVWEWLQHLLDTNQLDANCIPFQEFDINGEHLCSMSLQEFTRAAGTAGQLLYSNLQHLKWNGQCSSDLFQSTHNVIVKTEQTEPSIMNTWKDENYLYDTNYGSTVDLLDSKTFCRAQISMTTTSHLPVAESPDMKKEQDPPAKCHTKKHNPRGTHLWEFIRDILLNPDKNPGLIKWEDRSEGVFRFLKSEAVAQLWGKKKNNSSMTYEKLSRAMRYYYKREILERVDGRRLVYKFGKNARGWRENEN
Outline: as §1

SPI1 = SPI1 (Homo sapiens, UniProt P17947 1-270); details: protein: recombinant; tags: N-terminal GST; dsDNA, one strand shown
Outline: as §1

SPIB = SPIB (Homo sapiens, UniProt Q01892 1-262); details: protein: recombinant; tags: N-terminal GST; dsDNA, one strand shown
Outline: as §1

ELK3 = molecular target: T6, ELK3 (Homo sapiens, UniProt P41970 1-407); details: protein: recombinant; tags: N-terminal GST; dsDNA, one strand shown
T6 sequence: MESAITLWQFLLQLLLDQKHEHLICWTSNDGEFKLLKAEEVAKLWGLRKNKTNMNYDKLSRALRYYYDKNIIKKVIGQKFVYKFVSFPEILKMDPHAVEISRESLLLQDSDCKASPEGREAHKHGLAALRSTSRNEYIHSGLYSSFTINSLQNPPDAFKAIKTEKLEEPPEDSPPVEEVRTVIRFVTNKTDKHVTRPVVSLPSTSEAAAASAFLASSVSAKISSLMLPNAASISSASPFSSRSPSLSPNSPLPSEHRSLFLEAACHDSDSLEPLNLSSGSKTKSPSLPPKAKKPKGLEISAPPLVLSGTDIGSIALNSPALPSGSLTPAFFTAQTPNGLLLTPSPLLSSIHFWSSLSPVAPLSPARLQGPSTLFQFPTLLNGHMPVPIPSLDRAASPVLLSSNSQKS
Outline: as §1

FEV = molecular target: T7, FEV (Homo sapiens, UniProt Q99581 1-238); details: protein: recombinant; tags: N-terminal GST; dsDNA, one strand shown
T7 sequence: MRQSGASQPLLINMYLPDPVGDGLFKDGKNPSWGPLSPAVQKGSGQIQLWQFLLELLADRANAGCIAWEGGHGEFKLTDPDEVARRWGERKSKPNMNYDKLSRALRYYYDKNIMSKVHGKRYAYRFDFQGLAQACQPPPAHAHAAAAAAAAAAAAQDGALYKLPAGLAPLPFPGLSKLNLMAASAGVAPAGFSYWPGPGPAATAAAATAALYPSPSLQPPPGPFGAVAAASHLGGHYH
Outline: as §1

ETV5 = ETV5 (Homo sapiens, UniProt P41161 1-510); details: protein: recombinant; tags: N-terminal GST; dsDNA, one strand shown
Outline: as §1

HSF1 = HSF1 (Homo sapiens, UniProt Q00613 1-529); details: protein: recombinant; tags: N-terminal GST; chain copies: 3; dsDNA, one strand shown
Outline: as §1

SPIC = molecular target: T8, SPIC (Homo sapiens, UniProt Q8N5J4 1-248); details: protein: recombinant; tags: N-terminal GST; dsDNA, one strand shown
T8 sequence: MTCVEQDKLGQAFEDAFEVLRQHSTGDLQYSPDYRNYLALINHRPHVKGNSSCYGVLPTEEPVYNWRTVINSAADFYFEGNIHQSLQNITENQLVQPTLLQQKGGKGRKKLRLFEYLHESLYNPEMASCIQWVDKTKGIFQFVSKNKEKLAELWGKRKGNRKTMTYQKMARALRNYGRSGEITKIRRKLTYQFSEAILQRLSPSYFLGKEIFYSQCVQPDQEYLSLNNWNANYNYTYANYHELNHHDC
Outline: as §1

ELF4 = ELF4 (Homo sapiens, UniProt Q99607 1-663); details: protein: recombinant; tags: N-terminal GST; dsDNA, one strand shown
Outline: as §1

ELK4 = molecular target: T9, ELK4 (Homo sapiens, UniProt P28324-2 1-405); details: protein: recombinant; tags: N-terminal GST; dsDNA, one strand shown
T9 sequence: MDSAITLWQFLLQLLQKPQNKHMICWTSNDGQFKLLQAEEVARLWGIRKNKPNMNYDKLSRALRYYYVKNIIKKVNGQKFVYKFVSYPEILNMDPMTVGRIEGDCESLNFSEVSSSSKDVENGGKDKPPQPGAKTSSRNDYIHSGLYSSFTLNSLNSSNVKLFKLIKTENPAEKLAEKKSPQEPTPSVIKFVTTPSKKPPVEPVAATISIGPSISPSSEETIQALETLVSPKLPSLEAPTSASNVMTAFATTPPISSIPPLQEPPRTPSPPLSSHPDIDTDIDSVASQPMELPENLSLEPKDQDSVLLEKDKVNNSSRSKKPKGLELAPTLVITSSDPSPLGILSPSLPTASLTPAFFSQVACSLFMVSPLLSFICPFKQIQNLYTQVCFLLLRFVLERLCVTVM
Outline: as §1

ETV2 = molecular target: T10, ETV2 (Homo sapiens, UniProt O00321 1-342); details: protein: recombinant; tags: N-terminal GST; dsDNA, one strand shown
T10 sequence: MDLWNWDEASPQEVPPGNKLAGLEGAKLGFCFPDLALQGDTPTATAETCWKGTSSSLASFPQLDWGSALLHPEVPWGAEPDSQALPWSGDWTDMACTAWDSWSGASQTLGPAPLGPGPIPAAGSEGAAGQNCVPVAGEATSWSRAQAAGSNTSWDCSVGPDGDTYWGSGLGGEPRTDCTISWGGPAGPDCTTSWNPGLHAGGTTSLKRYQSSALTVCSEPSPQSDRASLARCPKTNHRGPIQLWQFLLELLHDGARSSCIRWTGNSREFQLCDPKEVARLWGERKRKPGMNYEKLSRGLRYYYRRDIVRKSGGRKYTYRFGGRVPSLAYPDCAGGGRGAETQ
Outline: as §1

ELF3 = molecular target: T11, ELF3 (Homo sapiens, UniProt P78545 1-371); details: protein: recombinant; tags: N-terminal GST; dsDNA, one strand shown
T11 sequence: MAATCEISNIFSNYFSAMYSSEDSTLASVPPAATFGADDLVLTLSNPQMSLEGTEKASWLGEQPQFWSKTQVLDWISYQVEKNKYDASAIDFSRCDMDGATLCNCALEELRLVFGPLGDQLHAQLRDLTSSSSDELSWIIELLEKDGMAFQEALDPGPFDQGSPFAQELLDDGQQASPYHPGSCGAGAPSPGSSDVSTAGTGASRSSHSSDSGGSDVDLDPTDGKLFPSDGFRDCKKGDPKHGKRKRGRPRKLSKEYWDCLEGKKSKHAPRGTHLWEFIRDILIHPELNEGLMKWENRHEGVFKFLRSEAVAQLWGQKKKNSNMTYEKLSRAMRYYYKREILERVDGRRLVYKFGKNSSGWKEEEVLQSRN
Outline: as §1

ETV1 = ETV1 (Homo sapiens, UniProt P50549 1-477); details: protein: recombinant; tags: N-terminal GST; dsDNA, one strand shown
Outline: as §1

Chain of ETV1 (P50549 whole entry): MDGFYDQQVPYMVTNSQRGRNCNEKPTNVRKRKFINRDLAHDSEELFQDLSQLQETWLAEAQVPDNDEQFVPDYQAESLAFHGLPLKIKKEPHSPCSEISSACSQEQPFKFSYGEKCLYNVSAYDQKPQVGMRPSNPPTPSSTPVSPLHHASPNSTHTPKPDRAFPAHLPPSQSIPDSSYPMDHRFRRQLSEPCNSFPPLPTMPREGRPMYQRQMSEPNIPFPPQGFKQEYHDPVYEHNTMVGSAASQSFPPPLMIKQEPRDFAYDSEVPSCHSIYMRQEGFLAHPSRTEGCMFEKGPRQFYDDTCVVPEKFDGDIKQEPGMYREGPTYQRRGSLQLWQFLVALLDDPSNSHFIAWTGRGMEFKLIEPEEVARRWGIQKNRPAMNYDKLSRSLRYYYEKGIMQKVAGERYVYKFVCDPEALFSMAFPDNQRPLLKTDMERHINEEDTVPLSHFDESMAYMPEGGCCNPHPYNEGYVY
Chain of ELF4 (Q99607 whole entry): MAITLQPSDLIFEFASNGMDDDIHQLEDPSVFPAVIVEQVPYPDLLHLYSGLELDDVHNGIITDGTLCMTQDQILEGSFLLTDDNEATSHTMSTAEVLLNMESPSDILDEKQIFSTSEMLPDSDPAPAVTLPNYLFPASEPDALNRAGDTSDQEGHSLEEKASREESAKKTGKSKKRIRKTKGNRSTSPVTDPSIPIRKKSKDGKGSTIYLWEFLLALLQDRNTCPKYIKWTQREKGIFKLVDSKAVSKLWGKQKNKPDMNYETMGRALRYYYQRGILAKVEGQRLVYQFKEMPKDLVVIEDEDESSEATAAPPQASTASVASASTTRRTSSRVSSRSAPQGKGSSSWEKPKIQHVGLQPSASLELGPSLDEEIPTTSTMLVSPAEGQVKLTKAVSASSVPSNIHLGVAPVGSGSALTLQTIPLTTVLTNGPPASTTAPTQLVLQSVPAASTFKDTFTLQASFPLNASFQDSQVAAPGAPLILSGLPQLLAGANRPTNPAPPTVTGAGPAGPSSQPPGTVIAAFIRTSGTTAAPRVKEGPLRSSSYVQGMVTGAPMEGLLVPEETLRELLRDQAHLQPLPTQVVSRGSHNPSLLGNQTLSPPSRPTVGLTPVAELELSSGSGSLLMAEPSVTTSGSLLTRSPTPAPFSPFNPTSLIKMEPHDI
Chain of SPIB (Q01892 whole entry): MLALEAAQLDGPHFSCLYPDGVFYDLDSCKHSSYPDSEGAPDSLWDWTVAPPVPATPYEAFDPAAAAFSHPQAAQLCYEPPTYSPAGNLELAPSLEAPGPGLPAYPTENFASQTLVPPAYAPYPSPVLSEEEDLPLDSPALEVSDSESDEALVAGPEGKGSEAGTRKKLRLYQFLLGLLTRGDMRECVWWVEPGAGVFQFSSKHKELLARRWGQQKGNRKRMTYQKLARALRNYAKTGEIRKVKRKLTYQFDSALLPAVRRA
Chain of ETV5 (P41161 whole entry): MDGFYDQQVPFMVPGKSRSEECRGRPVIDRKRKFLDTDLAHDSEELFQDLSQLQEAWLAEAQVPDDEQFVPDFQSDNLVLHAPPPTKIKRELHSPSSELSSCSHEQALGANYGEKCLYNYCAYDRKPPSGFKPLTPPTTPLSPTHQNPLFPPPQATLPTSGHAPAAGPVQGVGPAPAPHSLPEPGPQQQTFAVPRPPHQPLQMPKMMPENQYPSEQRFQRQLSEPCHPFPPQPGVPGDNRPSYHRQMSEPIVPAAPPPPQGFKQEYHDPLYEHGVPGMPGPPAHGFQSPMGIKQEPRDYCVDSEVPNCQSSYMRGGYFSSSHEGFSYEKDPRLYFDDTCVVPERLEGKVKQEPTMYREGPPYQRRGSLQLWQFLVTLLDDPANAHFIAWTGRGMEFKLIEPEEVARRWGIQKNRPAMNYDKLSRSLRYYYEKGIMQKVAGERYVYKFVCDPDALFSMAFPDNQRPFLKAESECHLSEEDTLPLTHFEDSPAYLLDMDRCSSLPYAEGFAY
Chain of ELF1 (P32519 whole entry): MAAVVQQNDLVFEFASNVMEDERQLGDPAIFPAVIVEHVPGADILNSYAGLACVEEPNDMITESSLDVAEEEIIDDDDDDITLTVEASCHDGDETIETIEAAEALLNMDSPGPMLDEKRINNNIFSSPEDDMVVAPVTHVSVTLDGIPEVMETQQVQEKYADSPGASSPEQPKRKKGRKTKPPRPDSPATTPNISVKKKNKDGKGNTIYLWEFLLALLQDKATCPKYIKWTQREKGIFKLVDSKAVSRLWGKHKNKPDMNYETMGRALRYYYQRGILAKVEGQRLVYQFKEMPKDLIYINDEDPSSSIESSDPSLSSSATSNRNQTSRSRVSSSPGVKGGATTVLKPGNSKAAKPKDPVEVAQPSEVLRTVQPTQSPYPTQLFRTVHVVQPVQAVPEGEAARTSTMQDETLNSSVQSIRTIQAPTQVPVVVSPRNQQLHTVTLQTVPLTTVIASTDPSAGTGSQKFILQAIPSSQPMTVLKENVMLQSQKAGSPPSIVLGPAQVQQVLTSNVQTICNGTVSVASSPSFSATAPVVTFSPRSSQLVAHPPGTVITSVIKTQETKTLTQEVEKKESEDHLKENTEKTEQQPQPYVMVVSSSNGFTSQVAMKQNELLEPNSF
Chain of HSF1 (Q00613 whole entry): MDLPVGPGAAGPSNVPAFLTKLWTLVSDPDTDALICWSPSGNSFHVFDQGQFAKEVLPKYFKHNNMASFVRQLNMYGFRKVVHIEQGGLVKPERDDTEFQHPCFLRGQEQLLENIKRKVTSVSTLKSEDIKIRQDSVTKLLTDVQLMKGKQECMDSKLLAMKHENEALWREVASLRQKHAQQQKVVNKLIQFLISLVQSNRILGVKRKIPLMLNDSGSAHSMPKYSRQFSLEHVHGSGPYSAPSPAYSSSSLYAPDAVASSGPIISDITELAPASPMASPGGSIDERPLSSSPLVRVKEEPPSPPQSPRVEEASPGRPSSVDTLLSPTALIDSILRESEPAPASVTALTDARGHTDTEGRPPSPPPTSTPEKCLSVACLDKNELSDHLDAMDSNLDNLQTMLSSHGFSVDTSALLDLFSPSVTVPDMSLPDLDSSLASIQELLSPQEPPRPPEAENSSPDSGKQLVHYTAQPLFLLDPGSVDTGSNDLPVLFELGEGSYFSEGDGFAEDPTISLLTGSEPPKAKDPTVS

GAAGCA was tested, and the binding signal (FLI1) was 1.23 fold enrichment (6-mer frequency, TF over GST control), the binding signal (ELK1) was 1.35 fold enrichment (6-mer frequency, TF over GST control) and the binding signal (GABPA) was 1.3 fold enrichment (6-mer frequency, TF over GST control). The binding signal (ERG) was 1.34 fold enrichment (6-mer frequency, TF over GST control), the binding signal (ELF1) was 1.25 fold enrichment (6-mer frequency, TF over GST control) and the binding signal (EHF) was 1.26 fold enrichment (6-mer frequency, TF over GST control). The binding signal (SPI1) was 1.28 fold enrichment (6-mer frequency, TF over GST control), the binding signal (SPIB) was 1.25 fold enrichment (6-mer frequency, TF over GST control) and the binding signal (ELK3) was 1.43 fold enrichment (6-mer frequency, TF over GST control). For the same sequence, the binding signal (FEV) was 1.29 fold enrichment (6-mer frequency, TF over GST control), the binding signal (ETV5) was 1.41 fold enrichment (6-mer frequency, TF over GST control) and the binding signal (HSF1) was 1.06 fold enrichment (6-mer frequency, TF over GST control). For the same sequence, the binding signal (SPIC) was 1.19 fold enrichment (6-mer frequency, TF over GST control), the binding signal (ELF4) was 1.27 fold enrichment (6-mer frequency, TF over GST control) and the binding signal (ELK4) was 1.2 fold enrichment (6-mer frequency, TF over GST control). The binding signal (ETV2) was 1.37 fold enrichment (6-mer frequency, TF over GST control), the binding signal (ELF3) was 1.27 fold enrichment (6-mer frequency, TF over GST control) and the binding signal (ETV1) was 1.41 fold enrichment (6-mer frequency, TF over GST control).
